Screening data (PubChem)
An excerpt weighted towards active compounds, which were near 2.4% of everything screened.
D2 antag: antagonists of human D2 dopamine receptor; AID 485344; hit rate 2% among 340,000; inhibition, % at 10 µM; HEK293 TREx D2 cells, calcium flux, dopamine EC80; P14416; in the data active means inhibition above about 30%; inactive means below that, where a call was filed; further: 0% is about no effect
Target sequence (P14416 whole entry, looked up): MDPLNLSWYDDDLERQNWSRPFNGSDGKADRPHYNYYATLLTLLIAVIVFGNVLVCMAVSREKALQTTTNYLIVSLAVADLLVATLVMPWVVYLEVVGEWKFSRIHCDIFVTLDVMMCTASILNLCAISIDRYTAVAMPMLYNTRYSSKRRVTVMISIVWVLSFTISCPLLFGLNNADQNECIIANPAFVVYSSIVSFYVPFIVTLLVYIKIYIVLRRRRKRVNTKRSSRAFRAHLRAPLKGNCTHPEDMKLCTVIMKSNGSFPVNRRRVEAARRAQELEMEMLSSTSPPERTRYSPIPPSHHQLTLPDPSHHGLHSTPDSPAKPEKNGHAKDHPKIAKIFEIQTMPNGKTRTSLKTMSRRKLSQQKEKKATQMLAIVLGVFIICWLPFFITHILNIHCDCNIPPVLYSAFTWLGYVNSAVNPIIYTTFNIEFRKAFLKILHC
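Calcium flux kinetic readout in an inducible HEK293 TREx D2 line plated overnight at 30 C. After 180 s compound exposure, an EC80 dopamine challenge follows with another 180 s kinetic read to detect antagonism.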
D2 ag-1: human D2 receptor agonism in beta-arrestin assay. P14416. DiscoveRx PathHunter D2 beta-arrestin, luminescence, 90 min; 100% = 57 uM dopamine signal. activation, % (concentration not given with the values). hit rate 0.084% among 360,000; in the data active means activation above about 40%; inconclusive means between about 15% and that limit
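DiscoveRx PathHunter D2 beta-arrestin cells (2,100/well) attached overnight, then compound-stimulated 90 min at 37 C in HBSS/10 mM HEPES/0.1% Tween-20 buffer; beta-galactosidase complementation read by luminescence after 1 h at ambient temperature. Dopamine 57 uM final (EC100) as control.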
D2 PAM-1: potentiates the human D2 dopamine receptor allosterically. DiscoveRx D2 beta-arrestin cells, luminescence, 90 min; 100% = 57 uM dopamine signal. potentiation, % (test concentration not listed). hit rate 0.23% among 360,000. AID 624464; in the data active means potentiation above about 50%; inconclusive means mostly about 30% to 49%
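D2 cells co-treated with compound plus 50 nM dopamine (EC20) for 90 min at 37 deg C to detect potentiation. Beta-arrestin recruitment was read as enzyme-fragment luminescence after 1 h at ambient temperature. Full response was set by 57 uM dopamine.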
D2 PAM-2: positive allosteric modulators of human D2 dopamine receptor; hit rate 0.34% among 340,000; potentiation, % at 10 µM; HEK293 T-REx D2, calcium flux, EC20 dopamine potentiation; P14416; AID 485347;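 active means potentiation over 3 SD above the plate norm, cut at about 30% in these data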; further: 0% is about no effect
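Potentiation of an EC20 dopamine calcium response measured kinetically over 180 s, after a preceding 180 s compound-only read flagging agonists. Cells: inducible Hek293 Trex D2 line, 4000/well, cultured overnight at 30 C before dye loading.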
D2 ag-2: D2 dopamine receptor (human) agonism; HEK293 T-REx D2 cells, calcium flux agonist mode; hit rate 0.53% among 340,000; P14416; activation, % at 2 µM;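 active means activation over 3 SD above normal in the single-dose calcium agonist read, cut at about 30% in these data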; further: 0% is about no effect
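Agonism is scored from calcium flux in a force-coupled, inducible HEK293 cell line expressing D2, read kinetically for 180 s after compound addition against dopamine controls.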
D3 arrestin ag: D3 receptor agonism confirmed, beta-arrestin readout; shares compounds with D2 ag-2; DiscoveRx D3 beta-arrestin cells, luminescence, 90 min; Potency, µM (series often up to 76.9 µM), without a hit: at the top dose activation, most hits filed as activators; hit rate 4% among 2,300;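 further: potency means the concentration at half of the fitted maximal effect; 100% = dopamine control response; nearly all actives have a fitted effect of over 70% in size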
D2 ag-3: counter-screen for D3 agonists: human D2 dopamine receptor agonism; hit rate 5.9% among 2,300; DiscoveRx PathHunter D2 beta-arrestin, luminescence, 90 min; response scale: percent relative to full dopamine signal; shares compounds with D2 ag-2; Potency, µM (titrated, usually from 76.9 µM), inactives show top-dose activation, most hits filed as activators; further: potency means the concentration at half of the fitted maximal effect; % of control where 0% means no effect; nearly all actives have a fitted effect of over 70% in size
An asterisk follows results filed as active; ? = inconclusive; . = no result shown; ! = not confirmed by another sample. Unless noted, the call rests on the fitted dose curve; in most records, active means well fitted activation curve with a large enough effect; inconclusive means small, poorly fitted or top-dose-only effect; inactive means flat fitted curve, though single readings scatter.

SMILES	D2 antag	D2 ag-1	D2 PAM-1	D2 PAM-2	D2 ag-2	D3 arrestin ag	D2 ag-3
CC(=O)c1ccc(NC(=O)COCc2cc(-c3ccc(F)cc3)on2)cc1	.	.	.	-7.3	-1.0	.	.
CCCNC(=O)C(=O)Nc1ccc(N(C)C)cc1	-11.4	-1.0	-0.4	-9.8	-1.3	.	.
CCOc1ccc(CNCc2c(C(=O)O)n(Cc3ccccc3C)c3cc(OC)ccc23)cc1OC	.	.	.	-5.7	0.0	.	.
CCc1ccc(NC(=O)c2ccc3c(=O)n4c(nc3c2)CCCCC4)cc1	17.7	4.5	-10.0	-1.3	-0.1	.	.
Cc1noc(C)c1CSc1nc2ccccc2s1	18.0	-1.7	-0.9	.	-0.4	.	.
Cc1onc(-c2c(Cl)cccc2Cl)c1C(=O)N1CCc2ccccc2C1	-0.2	-2.3	-8.1	-10.6	72.4*	-2.4%	-1.1%
OCCC1CN(Cc2ccc(F)cc2)CCN1CCCc1ccccc1 (stereo not given)	-6.8	-1.2	-3.7	-17.1	0.6	.	.
O=c1cc(-c2cccs2)oc2ccc(Cl)cc12	-1.3	-3.4	-15.6	0.5	-0.8	.	.
CC(C)Nc1ncnc2c1ncn2[C@H]1CN(Cc2ccccc2)C[C@@H](CO)O1	.	-1.3	-3.1	.	.	.	.
O=C(CCN1CCN(c2ccccc2F)CC1)Nc1ccccc1F	86.4*	7.5	-19.4	-2.0	55.0*	?	?
Cc1ccc(CCNC(=O)c2cc3c(-c4ccccc4F)nn(C)c3s2)cc1	.	.	.	-14.2	0.4	.	.
COc1cc(NC(=O)Cn2nc3c(cc2=O)CC(C)CC3)cc(OC)c1OC (stereo not given)	.	.	.	.	-1.6	.	.
Cc1cccc(NC(=O)c2nc[nH]c2C(=O)N[C@@H](C)c2ccccc2)c1	-4.0	-2.3	-14.9	9.4	-0.4	-3.1%	-4.3%
CCCS(=O)(=O)N1CCCC(C(=O)NCCCN2CCN(c3cccc(Cl)c3)CC2)C1 (stereo not given)	51.2*	6.9	-29.1	-22.6	47.6*	?	21.6%
COc1ccccc1/C=C/c1nc2ccccc2n1C(C)C	.	.	.	-33.0	-0.5	.	.
O=C(NCCNC1CCC(c2ccccc2)CC1)c1cccs1 (stereo not given)	48.2*	-2.1	-18.4	-11.3	50.5*	-4.8%	-3.2%
COc1ccc(OCC(=O)Nc2ccc3c(c2)nc(CN2CCN(C(C)=O)CC2)n3C)cc1	10.6	-3.4	5.4	4.1	0.3	.	.
CCCc1nc2ccc(NC(C)=O)cc2c(=O)n1Cc1ccccc1Cl	-0.8	-2.3	-1.6	0.8	0.0	-6.9%	0.0%
O=C1CC(c2ccccc2)NN1 (stereo not given)	-8.7	-7.6	-16.2	-14.3	-0.3	-7.5%	-2.8%
CC(OC(=O)COc1ccc(C#N)cc1)C(=O)c1ccccc1 (stereo not given)	31.9*	3.4	0.6	2.9	-0.4	-1.8%	-3.8%
CCOc1ccc(C2C(C(=O)Nc3ccccc3C)=C(C)Nc3nnnn32)cc1 (stereo not given)	.	.	.	6.0	-0.5	.	.
CCn1c(=O)cc(SCC(=O)NCCN2CCN(Cc3ccccc3)CC2)c2ccccc21	18.2	4.3	-16.1	-22.4	44.4*	-8.7%	10.8%
COc1ccc(NC(=O)CSC2=C(C#N)C(c3ccco3)C3=C(CCCC3=O)N2)c(OC)c1 (stereo not given)	4.6	-0.5	-1.2	9.6	-0.3	.	.
Cc1ccc(CN2CCN(c3ncccn3)CC2)o1	85.7*	?	?	-25.6	85.3*	-6.5%	?
O=S(=O)(c1ccc(OCC(O)CN2CCN(c3ccccc3)CC2)cc1)N1CCOCC1 (stereo not given)	95.9*	43.7*	12.9	-22.8	85.1*	?	7.08µM*
SMILES	D2 antag	D2 ag-1	D2 PAM-1	D2 PAM-2	D2 ag-2	D3 arrestin ag	D2 ag-3
O=C(CN1CCN(c2ccc(O)cc2)CC1)Nc1ccc2c(c1)OCCCO2	1.1	6.8	14.9	-12.5	34.7*	39.8µM*	35.5µM*
CCC(=O)c1ccc(OCC(O)CN2CCN(c3ccccn3)CC2)cc1 (stereo not given)	73.6*	60.4*	25.9	-26.7	79.7*	0.891µM*	2µM*
CCOc1ccc(CC(=NCCc2ccccc2)C2=C(O)CC(C)(C)CC2=O)cc1OCC	0.4	0.4	-3.1	-18.3	47.2*	-2.3%	6.5%
Cc1cccc2sc(NC(=O)Cn3cccc3)nc12	-2.1	5.5	-1.6	-6.5	1.0	.	.
COc1ccc(CCN2C(=O)N(c3ccc(F)cc3)C(=O)C2CC(=O)Nc2ccc(OC)cc2)cc1 (stereo not given)	.	.	.	-17.4	0.1	.	.
CCOC(=O)c1ccc2c(c1)N(CC(=O)Nc1ccc(CC)cc1)C(=O)c1ccccc1S2	.	.	.	-0.4	-0.3	.	.
COC(=O)[C@@H](N)Cc1ccc(O)c(O)c1	80.9*	-7.8	-5.9	-20.7	73.8*	?	20.5%
CN=c1scc(C)n1/N=C/c1ccc(O)c(O)c1O	-11.3	51.5*	92.8*	-8.9	40.2*	39.8µM*	7.1%
CC(C(O)c1ccc(O)cc1)N1CCC(Cc2ccccc2)CC1 (stereo not given)	77.2*	-2.9	-33.5	-25.6	32.9*!	-19.0%	3.2%
CC(=O)N1c2c(cc(Br)cc2S(=O)(=O)NCc2ccccc2)CC1C (stereo not given)	-0.4	3.6	-8.5	.	-3.1	.	.
Cc1cc(C)c2c(=O)n(CC(=O)NCCCN3CCN(c4ccccc4F)CC3)sc2n1	53.5*	-0.1	-16.1	-35.8	83.3*	-12.9%	0.1%
COc1ccc(NS(=O)(=O)c2ccc(C)c(C(=O)N3CCC3)c2)cc1	48.9*	1.4	-0.7	-29.3	72.7*	0.1%	26.2%
O=C(c1ccccc1O)N1N=C(C(F)(F)F)CC1(O)c1ccc([N+](=O)[O-])cc1 (stereo not given)	-5.9	-7.2	-12.6	-7.0	0.9	.	.
